In all, about 63,000 compounds went through this assay and about 1,100 (1.7%) were called active. The entries come from a sample that favours actives as a whole. Results with a measured potency or affinity are listed apart. Unmarked numbers belong to inactive results.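 Rule for the calls: active = compounds whose percent cytotoxicity in the single-dose primary screen, scaled between solvent and toxic-drug controls, exceeds 50; inactive = the rest.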
Assay: cytotoxicity in KRAS-transformed pancreatic duct cells, primary screen, cell-based, fluorescence, HTS (AID 431);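 note: 0% = DMSO solvent wells and 100% = doxorubicin-treated wells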
Settings: HPDE-C7K KRASV12 cells, Alamar Blue viability, 48 h; at 10 µM; stronger effect = higher value
In the case of `CCOC(=O)N1CCN(C(=O)CCn2nc(-c3ccc(Cl)cc3)ccc2=O)CC1`, the cytotoxicity is reported as -0.1%.
Work on `Cc1cc(C)c2c(CC(=O)N(CCC#N)Cc3cccnc3)coc2c1` yielded a cytotoxicity of -1.9%.
`CCOC(=O)C1CCCN(c2nc3ccccc3nc2C(C#N)C(=O)OC(C)C)C1` (configuration not stated) gave a cytotoxicity of -4.8%.
Work on `Cc1csc(NC(=O)CSc2nc(C)cs2)n1` yielded a cytotoxicity of 6.5%.
`c1cn2c(NC3CCCC3)c(-c3ccc(N4CCOCC4)cc3)nc2cn1` showed a cytotoxicity of 7.8%.
Work on `Cc1cc(O)c(-c2cc(C(=O)Nc3ccc(S(=O)(=O)N4CCOCC4)cc3)[nH]n2)cc1C` yielded a cytotoxicity of 6.5%.
Molecule `CN1CCN(c2ccc(NC(=O)c3ccccc3Br)cc2)CC1` has a cytotoxicity of 2.5%.
In the case of `Cc1cc2nc(NC3=NCN(Cc4ccc5c(c4)OCO5)CN3)nc(C)c2cc1C`, the cytotoxicity is reported as 90% (active).
With `O=c1[nH]c2ccc(Cl)cc2c(-c2ccccc2)c1N1CCOCC1` the cytotoxicity was 12.4%.
Work on `CCOc1ccc(Cc2nn[nH]n2)cc1` yielded a cytotoxicity of -19.6%.
Work on `CNC(=O)C1CC(=O)N(Cc2ccc3c(c2)OCO3)C(=Nc2ccc(F)cc2)S1` (configuration not stated) yielded a cytotoxicity of -2.3%.
With `COc1ccc(C(C)=O)c2c(O)cccc12` the cytotoxicity was 12.2%.
`Cc1ccccc1NC(=O)N1CCCC(c2nc(-c3ccc(C(C)C)cc3)no2)C1` (configuration not stated) showed a cytotoxicity of 28.5%.
Work on `Cc1nc(NC2=NCN(Cc3ccc4c(c3)OCO4)CN2)nc2ccccc12` yielded a cytotoxicity of 15.2%.
With `O=C(NCCc1ccccc1)c1ccnc(/C=N/O)c1` the cytotoxicity was -14.3%.
In the case of `COc1ccc(C(=O)Oc2c(CN3CCOCC3)cc(Cl)c3cccnc23)cc1OC`, the cytotoxicity is reported as 13.7%.
In the case of `Nc1c(C(=O)NCCN2CCOCC2)c2nc3ccccc3nc2n1CCc1ccccc1F`, the cytotoxicity is reported as 7.5%.
With `Cc1cc(C)c2nc(SCC#N)cc(C)c2c1` the cytotoxicity was 15.7%.
`c1ccc(-c2csc(Nc3cccnc3)n2)nc1` gave a cytotoxicity of 4.5%.
Work on `c1ccc(Sc2nc(N3CCCCC3)nc(N3CCCCC3)n2)nc1` yielded a cytotoxicity of -16.3%.
In the case of `CCC(=O)c1ccccc1OCCCN1C(=O)NC(C)(C)C1=O`, the cytotoxicity is reported as 21%.
For `Cc1c(Cl)cccc1Nc1ccccc1C(=O)O`, the cytotoxicity was 46%.
`CC(C)N(C(=O)COc1ccc(Br)cc1Cl)C(C)C` showed a cytotoxicity of -4.2%.
`CCOc1ccc(NC(=O)c2cccc(-n3cnnn3)c2)cc1` gave a cytotoxicity of -18%.
For `Cc1cccc(Nc2nc(NCc3ccco3)nc(N3CCOCC3)n2)c1`, the cytotoxicity was 63.9% (active).
Molecule `CCCNC(=O)c1[nH]c(C)c(C(C)=O)c1C` has a cytotoxicity of 7.9%.
In the case of `OCCSc1nc(-c2cccnc2)nc2ccccc12`, the cytotoxicity is reported as 2.2%.
